Measurements taken from the supplement of paper PMC12494721.
Counter-ions that a name gives are not always drawn.

Key:
Conditions in all cases: incubation time: 27 h, anaerobic, 37 °C;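 for the amine columns active = adjusted P below 0.05 in both replicates with a change the same way and a mean fold change under 0.8 or over 1.25; inactive = the rest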
[1] = system: Clostridium sporogenes DSM 1664; assay: growth (OD595) fold change vs plate DMSO controls (fold change (ratio)); higher = more growth
Procedure, shortened: (§1)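 The 96-well mGAM cultures had been kept anaerobic for 27 h at 37 °C before being shaken and read at 595 nm. Blank subtraction, compound background correction with 20 µM compound solutions in water, and a calibration factor of 5 turned the readings into OD. Growth is given as the fold change versus the median of plate DMSO controls. Fold changes above 1.5 were set to NA, and the values are means of 2 biological replicates.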

[2] = system: Escherichia coli IAI1; assay: as above
Procedure, shortened: as §1

[3] = system: Klebsiella aerogenes DSM 30053; assay: as above
Procedure, shortened: as §1

[4] = system: Ruminococcus gnavus DSM 108212; assay: as above
Procedure, shortened: as §1

[5] = system: Klebsiella aerogenes DSM 30053; assay: fold change of Histamine concentration vs plate DMSO controls (fold change (ratio)); higher = more amine produced, active = hit call of the paper (significant change in both replicates, either direction)
Procedure, shortened: (§2)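 Each value is the fold change relative to DMSO-only wells on the same plate. Four gut bacterial strains were grown anaerobically in mGAM at 37 °C for 27 h in 80 µL wells, starting at OD 0.1 before a 1:1 dilution, with compounds at 20 µM final (sweeteners 50 µM). Whole cultures were extracted with cold acetonitrile/methanol containing 0.1% formic acid, centrifuged, and amines were quantified by LC–triple-quadrupole MS (dynamic MRM) against external calibration curves with within-batch drift correction. Values are means of 2 biological replicates.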

[6] = system: Clostridium sporogenes DSM 1664; assay: fold change of Tryptamine concentration vs plate DMSO controls (fold change (ratio)); higher = more amine produced, active = hit call of the paper (significant change in both replicates, either direction)
Procedure, shortened: as §2

[7] = system: Ruminococcus gnavus DSM 108212; assay: as above
Procedure, shortened: as §2

[8] = system: Escherichia coli IAI1; assay: fold change of Putrescine concentration vs plate DMSO controls (fold change (ratio)); higher = more amine produced, active = hit call of the paper (significant change in both replicates, either direction)
Procedure, shortened: as §2

[9] = system: Klebsiella aerogenes DSM 30053; assay: as above
Procedure, shortened: as §2

[10] = system: Escherichia coli IAI1; assay: fold change of Cadaverine concentration vs plate DMSO controls (fold change (ratio)); higher = more amine produced, active = hit call of the paper (significant change in both replicates, either direction)
Procedure, shortened: as §2

[11] = system: Klebsiella aerogenes DSM 30053; assay: as above
Procedure, shortened: as §2

[12] = system: Ruminococcus gnavus DSM 108212; assay: fold change of 2-Phenylethylamine concentration vs plate DMSO controls (fold change (ratio)); higher = more amine produced, active = hit call of the paper (significant change in both replicates, either direction)
Procedure, shortened: as §2

| Structure (SMILES) | growth [1] | growth [2] | growth [3] | growth [4] | fold change of Histamine concentration [5] | fold change of Tryptamine concentration [6] | fold change of Tryptamine concentration [7] | fold change of Putrescine concentration [8] | fold change of Putrescine concentration [9] | fold change of Cadaverine concentration [10] | fold change of Cadaverine concentration [11] | fold change of 2-Phenylethylamine concentration [12] |
| --- | --- | --- | --- | --- | --- | --- | --- | --- | --- | --- | --- | --- |
| CO[C@@H]1[C@@H](O[C@@H]2O[C@H](C)[C@@H](O[C@H]3C[C@@](C)(O)[C@@H](O)[C@H](C)O3)[C@H](N(C)C)[C@H]2O)[C@@H](CC=O)C[C@@H](C)[C@@H](O[C@H]2CC[C@H](N(C)C)[C@@H](C)O2)/C=C/C=C/C[C@@H](C)OC(=O)C[C@H]1OC(C)=O [Acetyl spiramycin] (20 µM) | 0.00073 | 1.03 | 0.958 | 0.154 | 0.621 (active) | 0.0194 (active) | 0.153 (active) | 0.875 (inactive) | 1.03 (inactive) | 0.989 (inactive) | 1.03 (inactive) | 0.156 (active) |
| Cn1c(=O)c2c(ncn2CC(O)CO)n(C)c1=O (stereo not given) [Diprophylline] (20 µM) | 0.915 | 1.02 | 0.992 | 0.783 | 1.03 (inactive) | 0.964 (inactive) | 0.971 (inactive) | 1.02 (inactive) | 1.01 (inactive) | 0.98 (inactive) | 1 (inactive) | 0.99 (inactive) |
| CCCN(CCC)C(=O)C(CCC(=O)O)NC(=O)c1ccccc1 (stereo not given) [Proglumide] (20 µM) | 0.898 | 1.36 | 1.01 | 0.78 | 0.906 (inactive) | 1.44 (active) | 1.06 (inactive) | 1.31 (active) | 0.919 (inactive) | 0.929 (inactive) | 1.01 (inactive) | 1.11 (inactive) |
| CC(=O)Nc1ccccc1 [Acetanilide] (20 µM) | 1.1 | 0.998 | 1 | 0.941 | 1.01 (inactive) | 1.03 (inactive) | 1.02 (inactive) | 1.04 (inactive) | 1.02 (inactive) | 0.982 (inactive) | 1.01 (inactive) | 1.05 (inactive) |
| C#C[C@]1(O)CC[C@H]2[C@@H]3CCc4cc(OC)ccc4[C@H]3CC[C@@]21C [Mestranol] (20 µM) | 0.992 | 0.999 | 1.09 | 1.14 | 0.93 (inactive) | 1.04 (inactive) | 0.893 (inactive) | 0.949 (inactive) | 1.01 (inactive) | 1.01 (inactive) | 1.01 (inactive) | 0.831 (inactive) |
| Nc1ccc(S(=O)(=O)Nc2nccs2)cc1 [Sulfathiazole] (20 µM) | 0.969 | 0.979 | 1.03 | 0.853 | 1 (inactive) | 0.968 (inactive) | 1.03 (inactive) | 0.955 (inactive) | 1.02 (inactive) | 1.03 (inactive) | 1.01 (inactive) | 1.03 (inactive) |
| CN(C)CCN(Cc1ccc(Cl)cc1)c1ccccn1 [Chloropyramine hydrochloride] (20 µM) | 0.894 | 1.03 | 0.92 | 0.771 | 0.98 (inactive) | 1.05 (inactive) | 1.16 (inactive) | 0.817 (inactive) | 0.975 (inactive) | 1.58 (active) | 0.994 (inactive) | 1.27 (inactive) |
| C[N+]1(C)CCC(OC(=O)C(O)(c2ccccc2)C2CCCC2)C1 (stereo not given) [Glycopyrrolate bromide] (20 µM) | 0.836 | 1.03 | 1.01 | 0.959 | 1 (inactive) | 1.01 (inactive) | 0.994 (inactive) | 1.08 (inactive) | 1 (inactive) | 1.01 (inactive) | 1.01 (inactive) | 1.02 (inactive) |
| CC(=O)[C@H]1CC[C@H]2[C@@H]3C[C@H](C)C4=CC(=O)CC[C@]4(C)[C@H]3[C@@H](O)C[C@]12C [Medrysone] (20 µM) | 1.08 | 1.03 | 1.05 | 1.03 | 1.02 (inactive) | 1.03 (inactive) | 1.01 (inactive) | 0.978 (inactive) | 1 (inactive) | 1.02 (inactive) | 0.996 (inactive) | 1.01 (inactive) |
| COc1ccc2c(c1)C(=O)N(CCc1ccc(S(=O)(=O)NC(=O)NC3CCCCC3)cc1)C(=O)C2(C)C [Gliquidone] (20 µM) | 0.999 | 1.05 | 0.984 | 0.999 | 1.04 (inactive) | 0.929 (inactive) | 0.956 (inactive) | 1.04 (inactive) | 1 (inactive) | 1.04 (inactive) | 0.988 (inactive) | 0.942 (inactive) |
| CCC1NC(=O)c2cc(S(N)(=O)=O)c(Cl)cc2N1 (stereo not given) [Quinethazone] (20 µM) | 0.978 | 0.894 | 0.838 | 0.755 | 1.02 (inactive) | 1.27 (inactive) | 1.1 (inactive) | 0.956 (inactive) | 0.92 (inactive) | 1.01 (inactive) | 1.19 (inactive) | 1.24 (inactive) |
| Cc1cc(NC(=O)C2=C(O)c3ccccc3S(=O)(=O)N2C)no1 [Isoxicam] (20 µM) | 1.11 | 1.05 | 0.997 | 1.02 | 0.996 (inactive) | 1.02 (inactive) | 1.02 (inactive) | 1.03 (inactive) | 1.01 (inactive) | 0.969 (inactive) | 0.994 (inactive) | 0.947 (inactive) |
| CN1CCN(c2c(F)cc3c(=O)c(C(=O)O)cn(CCF)c3c2F)CC1 [Fleroxacin] (20 µM) | 0 | 0 | 0 | 0 | 0.153 (active) | 0.0453 (active) | 1.08 (inactive) | 0.785 (inactive) | 0.902 (inactive) | 0.26 (active) | 0.961 (inactive) | 1.15 (inactive) |
| COCCOC(=O)C1=C(C)NC(C)=C(C(=O)OC(C)C)C1c1cccc([N+](=O)[O-])c1 (stereo not given) [Nimodipine] (20 µM) | 0.946 | 0.814 | 1.03 | 0.991 | 0.947 (inactive) | 0.965 (inactive) | 0.909 (inactive) | 0.889 (inactive) | 0.99 (inactive) | 1.09 (inactive) | 1.01 (inactive) | 0.903 (inactive) |
| C/C(=C\C(=O)OCCCCCCCCC(=O)O)C[C@@H]1OC[C@H](C[C@@H]2O[C@H]2[C@@H](C)[C@H](C)O)[C@@H](O)[C@H]1O [Mupirocin] (20 µM) | 0.909 | 0.423 | 0.631 | 0.934 | 0.384 (active) | 0.968 (inactive) | 1.04 (inactive) | 0.182 (active) | 0.7 (active) | 0.209 (active) | 0.763 (active) | 0.957 (inactive) |
| CNNCc1ccc(C(=O)NC(C)C)cc1 [Procarbazine hydrochloride] (20 µM) | 1.03 | 1.07 | 1.02 | 1.27 | 1.05 (inactive) | 1.02 (inactive) | 1.03 (inactive) | 1.02 (inactive) | 0.983 (inactive) | 0.984 (inactive) | 1 (inactive) | 1.06 (inactive) |
| O=C(O)Cc1ccccc1Nc1c(Cl)cccc1Cl [Diclofenac sodium] (20 µM) | 0.954 | 0.984 | 0.986 | 1.03 | 1.06 (inactive) | 0.699 (active) | 0.988 (inactive) | 1.02 (inactive) | 1 (inactive) | 1.01 (inactive) | 1 (inactive) | 0.989 (inactive) |
| CCCCN1CCCCC1C(=O)Nc1c(C)cccc1C (stereo not given) [Bupivacaine hydrochloride] (20 µM) | 1.13 | 1.07 | 1 | 0.881 | 0.967 (inactive) | 1.02 (inactive) | 1.01 (inactive) | 1.02 (inactive) | 0.995 (inactive) | 1.01 (inactive) | 1 (inactive) | 1.02 (inactive) |
| COc1cccc2c1C(=O)c1c(O)c3c(c(O)c1C2=O)C[C@@](O)(C(=O)CO)C[C@@H]3O[C@H]1C[C@H](N)[C@H](O)[C@H](C)O1 [Doxorubicin hydrochloride] (20 µM) | 0.843 | 1.02 | 1.03 | 1.25 | 1.04 (inactive) | 0.956 (inactive) | 0.963 (inactive) | 0.958 (inactive) | 0.982 (inactive) | 1.03 (inactive) | 1.02 (inactive) | 0.943 (inactive) |
| CCn1cc(C(=O)O)c(=O)c2ccc(C)nc21 [Nalidixic acid sodium salt] (20 µM) | 1.09 | 0.265 | 0.814 | 1.13 | 1.43 (inactive) | 0.991 (inactive) | 1.02 (inactive) | 0.671 (inactive) | 1.05 (inactive) | 1.69 (inactive) | 0.966 (inactive) | 1.07 (inactive) |
| CC(=O)c1ccc2c(c1)N(CCCN1CCC(CCO)CC1)c1ccccc1S2 [Piperacetazine] (20 µM) | 0.454 | 0.148 | 0.138 | 0 | 0.95 (inactive) | 1.32 (inactive) | 1.17 (inactive) | 0.95 (inactive) | 0.978 (inactive) | 0.846 (inactive) | 0.993 (inactive) | 1.29 (inactive) |
| Cc1c(N)c(=O)n(-c2ccccc2)n1C [Ampyrone] (20 µM) | 1.01 | 0.995 | 0.983 | 0.854 | 0.947 (inactive) | 1.07 (inactive) | 0.901 (inactive) | 0.975 (inactive) | 0.992 (inactive) | 1.03 (inactive) | 1.01 (inactive) | 0.926 (inactive) |
| COc1ccc(NS(=O)(=O)c2ccc(N)cc2)nn1 [Sulfamethoxypyridazine] (20 µM) | 0.883 | 1.01 | 0.983 | 1.01 | 1.06 (inactive) | 1.03 (inactive) | 1.17 (inactive) | 1.02 (inactive) | 1.03 (inactive) | 1.07 (inactive) | 1.1 (inactive) | 1.44 (inactive) |
| O=c1[nH]cnc2c1ncn2[C@H]1CC[C@@H](CO)O1 [Didanosine] (20 µM) | 1.07 | 1.03 | 1.03 | 1.08 | 0.958 (inactive) | 0.992 (inactive) | 1.15 (inactive) | 1.14 (inactive) | 1.08 (inactive) | 1.69 (active) | 1.03 (inactive) | 1.16 (inactive) |
| CC(C)NCC(O)COc1cccc2[nH]ccc12 (stereo not given) [Pindolol] (20 µM) | 1.03 | 1.13 | 1.01 | 0.881 | 0.989 (inactive) | 1.07 (inactive) | 1.12 (inactive) | 1.18 (inactive) | 1.04 (inactive) | 1.21 (inactive) | 1.15 (inactive) | 1.27 (inactive) |
